# This is a sample that favours compounds with a hit; in the whole collection about 18% have one here.
# CtBP-E1A blk: inhibitors of CtBP/E1A interaction; AlphaScreen GST-E1A/His-CtBP binding, 1536-well; hits give low values; activity change, % (test concentration not listed); hit rate 0.49% among 340,000; AID 651724; in the data active = activity change below about -65%; inconclusive = mostly about -30% to -63%
#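 In 5 uL wells, 23 nL compound meets equimolar GST-E1A and His-CtBP (5X stock 125 nM each) for 2 h, 37 °C. Beads (5X, 50 ug/mL) then 1 h, 37 °C, dark.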
# DT40 TDP1 CPT: growth inhibition of DT40 Tdp1-/-;hTDP1 cells with camptothecin (screen for TDP1 inhibitors). AID 686979. hit rate 12% among 420,000. chicken DT40 Tdp1-/-;hTDP1 cells + 20 nM CPT, ATP luminescence, 48 h. Potency, µM (top dose mostly 46.2 µM), without a hit: at the highest dose activity change, negative = growth inhibition, usual class: inhibitors; also: potency is read from the fitted curve at half-maximal effect; nearly all actives have a fitted effect of over 55% in size
#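 Chicken DT40 Tdp1-/- cells stably complemented with human TDP1 were seeded at 400 cells/well in medium containing 20 nM camptothecin, exposed to pin-transferred compounds, and grown at 37 °C for at least 48 hr. Viability was read as ATP luminescence.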
# Six1-Eya2 inh: Six1/Eya2 interaction inhibition | hit rate 0.56% among 360,000 | activity change, % (concentration not given with the values) | AlphaScreen GST-Six1/His-Eya2 binding, biochemical; hits give low values | Q15475+O00167 | AID 651725; in the data active = activity change below about -65%; inconclusive = mostly about -30% to -63%
#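 AlphaScreen luminescence read after one hour at 37 °C in darkness. Pin-transferred compounds met GST-Six1 and His-Eya2 protein (5X stock 250 nM/500 nM) plus glutathione donor and Ni-chelate acceptor beads (5X, 50 ug/mL).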
# TDP1 cell noCPT: qHTS for Inhibitors of human tyrosyl-DNA phosphodiesterase 1 (TDP1): qHTS in cells in absence of CPT; DT40 Tdp1-/- hTDP1 cells, no CPT, ATP luminescence, 48 h; Potency, µM (titrated, usually from 46.2 µM), inactives show at the highest dose activity change, negative = growth inhibition, actives largely listed as inhibitors; hit rate 15% among 420,000; also: potency is read from the fitted curve at half-maximal effect; nearly all actives have a fitted effect of over 55% in size
#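 Growth kinetics read by CellTiter-Glo luminescence after ≥48 hr at 37 °C. Cells: DT40 Tdp1-/- stably carrying human TDP1, 400 per well, compound exposure in the absence of CPT (DMSO vehicle).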
# IL1B secr inh: inhibitors of inflammasome signaling (IL-1 beta secretion) | AID 743279 | hit rate 4.7% among 360,000 | activity change, % at 57.5 µM | THP-1 LPS/ATP IL-1B secretion, AlphaLISA, 16 h; hits give low values; in the data active = activity change below about -50%; inconclusive = mostly about -30% to -49%
#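 THP-1 cells pretreated 1 hr with compounds (up to 57.5 uM final), then stimulated with LPS (250 ng/mL final) plus ATP (1.25 mM final); secreted IL-1B measured by AlphaLISA after 16 hr, decreased signal indicating inhibition.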
# TDP1 inh: blocks human tyrosyl-DNA phosphodiesterase 1 | hit rate 0.28% among 350,000 | AID 485290 | Q9NUW8 | recombinant TDP1, AlphaScreen DNA substrate cleavage | Potency, µM (titrated, usually from 130 µM), for inactives: at the highest dose activity change, negative = inhibition, most hits filed as inhibitors; also: potency is read from the fitted curve at half-maximal effect; nearly all actives have a fitted effect of over 40% in size
# Target sequence (Q9NUW8 whole entry, looked up): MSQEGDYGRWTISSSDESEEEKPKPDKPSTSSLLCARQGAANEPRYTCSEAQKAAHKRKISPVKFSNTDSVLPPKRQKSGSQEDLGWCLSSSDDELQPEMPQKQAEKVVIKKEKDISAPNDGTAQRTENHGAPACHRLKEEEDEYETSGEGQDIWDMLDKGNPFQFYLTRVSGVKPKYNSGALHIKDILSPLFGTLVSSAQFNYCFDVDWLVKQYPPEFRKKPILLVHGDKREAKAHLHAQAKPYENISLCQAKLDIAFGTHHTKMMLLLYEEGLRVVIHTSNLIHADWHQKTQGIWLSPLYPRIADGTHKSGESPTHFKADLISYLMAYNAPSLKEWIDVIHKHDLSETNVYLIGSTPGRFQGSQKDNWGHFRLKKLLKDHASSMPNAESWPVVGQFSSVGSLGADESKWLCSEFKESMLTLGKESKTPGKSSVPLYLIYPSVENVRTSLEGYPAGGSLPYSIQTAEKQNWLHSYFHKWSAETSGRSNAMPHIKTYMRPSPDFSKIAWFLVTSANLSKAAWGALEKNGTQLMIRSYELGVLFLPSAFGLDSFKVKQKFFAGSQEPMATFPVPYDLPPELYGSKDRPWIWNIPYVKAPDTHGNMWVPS
#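 Tdp1 1 nM final; 15 min RT w/ cpd; substrate 15 nM, 5 min; beads 10 ug/ml, 10 min; AlphaScreen read. Neg ctrl: no enzyme.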
# * marks the source's active call; other numbers are inactive results; u = inconclusive; x = no result given; [ ] = another dose, or the depositor's remark. Unless noted, calls follow the shape of the dose curve; as a rule, active = well fitted curve in the direction sought with a large enough effect; inconclusive = small, poorly fitted or top-dose-only effect, or another doubt; inactive = no such curve, though single readings can be large; an effect the other way counts as inactive or inconclusive. % is scaled to controls: 0 for no effect and ±100 for the full control effect.
SMILES,CtBP-E1A blk,DT40 TDP1 CPT,Six1-Eya2 inh,TDP1 cell noCPT,IL1B secr inh,TDP1 inh
Cc1ccc(-n2ncc(C(=O)NCCCN3CCc4ccccc4C3)c2C2CCN(C(=O)OC(C)(C)C)CC2)c(C)c1,x,21µM*,x,21µM*,x,4%
CC1=C(C(=O)OC2CCCCCC2)C(c2ccc(Cl)cc2Cl)CC(=O)N1 (stereo not drawn),x,15µM*,x,16µM*,x,-2%
O=C(Nc1ccccc1)Nc1cccn(Cc2c(F)cccc2Cl)c1=O,x,-25%,-13,u,-61*,6%
O=C(CSc1ccccc1)NCc1ccc2c(c1)CCN2C(=O)c1ccccc1,x,6%,x,-19%,x,8%
CCOc1ccccc1NC(=O)Nc1cc(C(=O)NCc2ccc(C)cc2)ccc1N1CCCC1,x,8.2µM*,x,8.2µM*,x,-1%
Cc1nc2ccn(Cc3cccs3)c(=O)c2cc1C(=O)N1CCN(c2ccc(F)cc2)CC1,x,u,x,u,x,-1%
Cc1ccc(S(=O)(=O)c2cn(C)c3cc(N4CCCCC4)c(F)cc3c2=O)cc1,x,u,x,u,x,4%
COc1ccc(N2CCN(CCNC(=O)C3CC(=O)N(C4CCCC4)C3)CC2)cc1 (stereo not drawn),7,-10%,1,-8%,28,3%
Cc1ccc(C(=O)NCCc2cccc(Cl)c2)cc1[N+](=O)[O-],-17,21µM*,-10,21µM*,-56*,0%
O=c1oc(=O)c2ccccc2c2ccccc12,1,9%,0,-1%,9,x
COc1cc(C(=O)NCCCCCCNC(=O)c2cc(OC)c(OC)c(OC)c2)cc(OC)c1OC,-4,11%,5,1%,8,x
CCOCCCn1c(=S)[nH]c2cc(C(=O)N3CCN(C4CCCCC4)CC3)ccc2c1=O,1,23µM*,1,u,6,4%
CC(=O)CC1N(S(=O)(=O)c2ccc(C)cc2)c2ccccc2N1S(=O)(=O)c1ccc(C)cc1,-8,19%,-7,7%,0,x
CC(=O)N1N=C(c2ccncc2)CC1c1ccccc1O (stereo not drawn),x,11%,1,0%,106,-3%
COc1ccc(N2CCN(C(=O)c3cccc(S(=O)(=O)N4CCc5ccccc54)c3)CC2)cc1,u,u,u,15µM*,25,0%
Cc1cccc(NC(=O)[C@@H]2CCCN2C(=O)OC(C)(C)C)c1,4,6%,3,-1%,-5,x
O=C(N/N=C/c1cc([N+](=O)[O-])ccc1O)c1cccc2cc[nH]c12,-93*,6.5µM*,-70*,4.1µM*,232,8%
COc1ccc(CNC(=O)c2cc3c(s2)-c2c(C)cccc2OC3)cc1,x,-8%,x,-6%,x,-9%
Cc1c(Cl)cccc1NC(=O)COC(=O)c1c2c(nc3ccccc13)CCN(Cc1ccccc1)C2,3,u,-7,16µM*,0,3%
CCn1cc(CN2CCC(C(=O)Nc3ccc(Oc4cccnc4)cc3)CC2)c(C)n1,6,u,-3,u,5,2%
COc1cc(/C=N/NC(=O)CNC(=O)c2ccncc2)ccc1O,-1,7%,0,16%,11,0%
COc1ccc(CCC(=O)Nc2ccc(C)c(S(=O)(=O)N(C)C)c2)cc1OC,-7,u,-1,16µM*,18,8%
CCOC(=O)c1cc(S(=O)(=O)N2CCN(c3cccc(OC)c3)CC2)[nH]n1,x,u,x,u,x,8%
CCOc1cc(/C=C2\COc3ccccc3C2=O)cc(Br)c1OCC(=O)N(C)C,-13,3.7µM*,-10,4.6µM*,-103*,12%
CCOC(=O)CNC=C(C(=O)OCC)C(=O)OCC,-1,-5%,13,1%,-7,3%
SMILES,CtBP-E1A blk,DT40 TDP1 CPT,Six1-Eya2 inh,TDP1 cell noCPT,IL1B secr inh,TDP1 inh
CC1CCCN(c2nc3c(c(=O)n(C)c(=O)n3C)n2CCSc2nc3ccccc3o2)C1 (stereo not drawn),2,23µM*,1,21µM*,16,4%
COc1ccccc1CN1CCc2c([nH]c3ccccc23)C1,x,u,-1,u,8,x
Cc1ccc(CCNC(=O)c2ccc(CS(=O)(=O)c3ccccc3C)o2)cc1,-6,-18%,-2,-20%,0,6%
Cc1nc2cc(C(=O)O)ccc2s1,-3,1%,3,6%,-8,-6%
CC(=O)NC(C)Cc1cn(Cc2ccccc2)c2ccccc12 (stereo not drawn),x,u,-3,u,8,x
CCOc1ccccc1NC(=O)Cn1nnc2sc3c(c2c1=O)CCC(C(C)(C)C)C3 (stereo not drawn),x,15µM*,x,5.2µM*,x,5%
CCCS(=O)(=O)N1CCCC(C(=O)NCCCN2CCN(c3ccc(F)cc3)CC2)C1 (stereo not drawn),-1,u,12,u,-5,-3%
Cc1ccc(COC(=O)CCCN=C2NS(=O)(=O)c3ccccc32)cc1,-4,-27%,3,u,15,x
COc1ccc(C(=O)CC(=O)C(=O)Nc2ccc(C)cc2Cl)cc1,-4,u,-14,16µM*,11,x
Cn1c(N2CCOCC2)c(/C=N/OC(=O)c2ccc(F)cc2)c2ccccc21,0,3.7µM*,2,2.9µM*,42,-12%
Cc1cc(CCCCCCCCc2cc(C)cc(=O)o2)oc(=O)c1,10,u,6,16µM*,7,3%
CCC(=O)c1ccc(N2CCN(C(=O)COc3ccccc3F)CC2)c(F)c1,3,u,3,13µM*,32,2%
Cc1nnc(C)c2c(C)n(-c3ccccc3)c(C)c12,-14,23µM*,-2,23µM*,21,x
NCc1csc(NC(=O)Nc2cccc(Cl)c2)n1,-13,u,-11,u,0,x
CCCCN(C(=O)CCn1c(=O)oc2ccccc21)c1ccccc1,x,18µM*,2,u,-5,0%
CN1OC[C@@H]2CN[C@H](c3ccc(-c4cc5ccccc5o4)cc3)C[C@@H]21,5,16µM*,-4,23µM*,-10,x
O=C(COc1ccccc1Cl)N1CCN(c2ccc([N+](=O)[O-])c(N3CCCCC3)c2)CC1,-13,u,-18,23µM*,u,0%
CCc1nc2ccc(C(=O)NCc3ccc4c(c3)OCO4)cn2c1N(CC)CCOC,1,u,-2,u,-15,x
CCOC(=O)c1ccccc1NC(=O)CSc1ccc(-c2sc(-c3ccccc3)nc2C)nn1,x,u,x,18µM*,x,-10%
CCCNC(=O)C[C@H]1C[C@H]2c3cc(NC(=O)Nc4ccc(F)cc4)ccc3O[C@H]2[C@@H](CO)O1,1,1.8µM*,4,2.3µM*,-6,x

# High-throughput results (PubChem)
